Assay outcomes from PubChem BioAssay.
FLuc counter: qHTS profiling assay for firefly luciferase inhibitor/activator using purifed enzyme and Km concentrations of substrates (counterscreen for miR-21 project); purified FLuc, Km substrates, luminescence inhibition; Potency, µM (highest dose often 57.5 µM), for inactives: at the top dose activity change, negative = inhibition, most hits filed as inhibitors; 360,000 compounds, 6.9% hits;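 further: plate controls were vehicle for no effect and reference inhibitor for full effect; nearly all actives have a fitted effect of over 55% in size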
Target sequence (P08659 whole entry, looked up): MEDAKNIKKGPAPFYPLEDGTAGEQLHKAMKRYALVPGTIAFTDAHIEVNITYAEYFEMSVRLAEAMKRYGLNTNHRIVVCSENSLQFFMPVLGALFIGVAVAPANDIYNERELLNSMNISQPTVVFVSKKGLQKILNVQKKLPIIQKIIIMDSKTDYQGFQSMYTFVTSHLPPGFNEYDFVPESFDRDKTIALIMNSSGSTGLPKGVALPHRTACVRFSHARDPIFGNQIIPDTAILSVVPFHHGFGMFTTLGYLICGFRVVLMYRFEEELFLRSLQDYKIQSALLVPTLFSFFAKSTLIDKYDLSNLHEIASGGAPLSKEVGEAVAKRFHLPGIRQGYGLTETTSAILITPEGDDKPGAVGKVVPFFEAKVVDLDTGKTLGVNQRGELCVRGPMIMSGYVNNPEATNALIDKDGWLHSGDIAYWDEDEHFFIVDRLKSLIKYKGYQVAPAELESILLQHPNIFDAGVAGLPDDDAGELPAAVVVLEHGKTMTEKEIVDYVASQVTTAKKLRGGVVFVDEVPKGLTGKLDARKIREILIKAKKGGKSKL
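Biochemical qHTS of compounds, final roughly 60 µM downward over six points, against 10 nM purified firefly luciferase using Km concentrations of substrates (10 uM D-luciferin, 10 uM ATP) in Tris acetate pH 7.5 buffer; luminescence output.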
NPC1 promoter act: qHTS Assay for NPC1 Promoter Activators; Huh7 NPC1 promoter luciferase reporter, 24 h; Potency, µM (top dose mostly 9.22 µM), for inactives: top-dose activation, most hits filed as activators; 320,000 compounds, 2.4% hits; AID 485313, 2010; further: % of control where 0% means no effect; nearly all actives have a fitted effect of over 60% in size
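Cells: Huh7 expressing luciferase under the NPC1 promoter, 1500/well. Seeded 2 h, compound added, incubated 24 h at 37 °C. Luciferase reagent, 10 min ambient, then luminescence.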
SMN2 splice up: qHTS Assay for Enhancers of SMN2 Splice Variant Expression. HEK293 SMN2-luciferase splicing reporter, luminescence, 30-36 h. Potency, µM (series often up to 46.1 µM), for inactives: at the top dose activity change, positive = activation, actives largely listed as activators. 210,000 compounds, 2.8% hits. AID 1458, 2008; further: % of control where 0% means no effect; nearly all actives have a fitted effect of over 55% in size
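qHTS luciferase splicing reporter: luminescence rises when SMN2 exon 7 is included in transfected HEK293 cells. Compound exposure lasted 30-36 h at 37C, with 4.5 mM final sodium butyrate as control, followed by a ONE-Glo read.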
Rab9 prom act: qHTS Assay for Rab9 Promoter Activators | Huh7 Rab9 promoter-luciferase reporter, luminescence, 24 h | Potency, µM (doses to about 9.22 µM), without a hit: at the highest dose activation, negative = inhibition, actives largely listed as activators | 320,000 compounds, 2.8% hits; further: % of control where 0% means no effect; nearly all actives have a fitted effect of over 60% in size
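Steps: seed 1500 Huh7 Rab9-luc cells per well, rest 2 h at 37 °C; add compound in DMSO; incubate 24 h; add luciferase reagent, 10 min ambient; read luminescence.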
ELG1 genotox: qHTS screen for small molecules that induce genotoxicity in human embryonic kidney (HEK293T) cells expressing luciferase-tagged ELG1; AID 504466, 2011; 330,000 compounds, 1.3% hits; HEK293T ELG1-luciferase reporter, luminescence, 16 h; Potency, µM (titrated, usually from 46 µM), without a hit: at the top dose activity change, positive = activation, usual class: activators; further: % of control where 0% means no effect; nearly all actives have a fitted effect of over 60% in size
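Cells (2,000/well) expressing the ELG1-luciferase fusion are dosed by pin tool and kept 16 hr at 37 °C, 5% CO2. Signal comes from ONE-Glo luciferase reagent after 30 min at room temperature.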
Luc counter: Counterscreen for Luciferase (Kinase-Glo TM) Inhibition; Luciferin 4-monooxygenase (Photuris pensylvanica), Q27757; Kinase-Glo luciferase, ATP luminescence, 8 min; Potency, µM (top dose mostly 38.3 µM), inactives show at the highest dose activity change, negative = inhibition, most hits filed as inhibitors; 200,000 compounds, 0.28% hits; AID 1379, 2008; further: on the % scale 0 is the no-effect control and ±100 the full control effect; nearly all actives have a fitted effect of over 60% in size
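Compounds were added to a substrate mix at pH 7.2 (50 mM imidazole, 10 uM ATP, within the enzyme's linear range), followed by Kinase-Glo detection reagent; luminescence was measured after 8 minutes at ambient temperature.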
* hit, by the source's call; ? = inconclusive; nt = no result shown; [ ] = remark or other dose. Shown are actives, neighbours in structure and some others; about 7.5% of the full set was active somewhere. The call rests on the fitted dose curve; in most records, active means well fitted curve in the direction sought with a large enough effect; inconclusive means small, poorly fitted or top-dose-only effect, or another doubt; inactive means no such curve, though single readings can be large; an effect the other way counts as inactive or inconclusive. Potency means the concentration at half of the fitted maximal effect.

SMILES | FLuc counter | NPC1 promoter act | SMN2 splice up | Rab9 prom act | ELG1 genotox | Luc counter
C/C(=N\NC(=O)c1cc(-c2ccco2)nc2ccccc12)c1cccnc1 | 13µM* | 13% | 0% | 16% | 2% | -15%
Nc1ccccc1SSc1ccccc1N | 11µM* | 0% | nt | 6%[1.84 µM] | 10% | nt
Cc1cc(C(=O)CSc2nc(N)cc(N)n2)c(C)n1-c1cccc(F)c1 | 24µM* | 3% | -37% | -5% | -2% | -1%
COc1cc(C2Nc3ccccc3C(=O)N2c2ccc3c(c2)OCCO3)ccc1OCC(C)C (stereo not given) | 15µM* | 1µM* | 3.2µM* | 0.56µM* | 1.8µM* | 0%
O=C(O)c1ccc(OCc2ccc(C(=O)O)o2)cc1 | -15% | 3% | nt | 11% | 5% | nt
CCOC(=O)C1(Cc2cccc(OC)c2)CCCN(C(=O)CCc2cccnc2)C1 (stereo not given) | 17µM* | 16% | nt | ? | ? | -1%
Cc1cc(C)cc(OCCn2ccnc2)c1 | -1% | -12% | nt | -1% | -3% | nt
CC(=O)c1sc(NC(=O)Cc2c(F)cccc2Cl)nc1C | -1% | 0% | nt | 0% | -6% | nt
COc1ccc(NC(=O)C(=O)c2cn(CC(=O)N3CCOCC3)c3ccccc23)cc1OC | ? | 0% | nt | -1% | -1% | nt
Cc1nc2oc3ccccc3c(=O)c2cc1C(=O)O | -15% | 2% | nt | -2%[1.84 µM] | 8% | nt
O=C(NNC(=O)c1ccc(Oc2ccc(C3SCCS3)cc2)o1)c1ccc(Cl)cc1 | ? | 2% | nt | -1% | -10% | nt
O=C(OCC(=O)N1CCN(C(=O)c2ccco2)CC1)c1cc(-c2ccco2)nc2ccccc12 | 15µM* | -5% | -7% | -10% | -2% | -3%
COc1ccc(Cc2nc3ccc(C(=O)N4CCOCC4)cc3o2)cc1 | 13µM* | 3.2µM* | nt | 4µM* | 18µM* | nt
Cc1ccc(CN2CCN(/N=C/c3ccc(C)s3)CC2)cc1 | 4% | 1% | -12% | -7% | -1% | 0%
c1ccc2c(c1)Cn1nc(Cc3nc4c(s3)CCCC4)nc1-2 | 17µM* | 6% | ? | ? | ? | -6%
Cc1ccc(C(=O)NCc2nc3ccccc3[nH]2)o1 | -1% | 2% | nt | 5% | 5% | nt
Cc1cc(=O)n2[nH]c(-c3ccco3)nc2n1 | ? | 2% | 5% | 1% | 3% | -14%
Cc1ccc(C(=O)O)cc1NC(=O)c1nsc2ccccc12 | ? | nt | 18% | nt | nt | nt
CCN[C@@H]1C[C@H](C)S(=O)(=O)c2sc(S(N)(=O)=O)cc21 | nt | nt | -11%[20.6 µM] | nt | nt | 0%[17.1 µM]
O=C(Nc1cccc(NC(=O)c2ccc(F)cc2)c1)c1ccc(F)cc1 | -2% | 1% | nt | 14% | 7% | nt
Cc1[nH]c2ccccc2c1C(=O)CSC(=S)N(C)C1CCCCC1 | 15µM* | 14% | -1% | -2% | 5% | 0%
Brc1ccccc1/C=N/Nc1ccccn1 | ? | 1% | ? | 19% | ? | -16%
Cc1nn(-c2ccc(C(=O)O)cc2)c(N)c1-c1ccccc1 | 3µM* | ? | 11µM* | ? | ? | -7%
Cc1ccccc1N=C1NC(=O)/C(=C/c2cccn2C)S1 | ? | -1% | nt | -6% | 0% | nt
CCOc1ccc(N2C(=O)S/C(=C\c3cccn3C)C2=O)cc1 | -4% | 12% | ? | 29% | 11% | 2%
SMILES | FLuc counter | NPC1 promoter act | SMN2 splice up | Rab9 prom act | ELG1 genotox | Luc counter
COc1cc(/C=C(\C#N)c2ccccn2)cc(OC)c1O | -4% | -7% | nt | -1% | 0% | nt
O=C(Nc1cc(-c2nc3ccccc3s2)ccc1Cl)c1cc2ccccc2o1 | ? | nt | 4% | nt | nt | nt
Cc1nn(-c2ccccc2)c2sc(C(=O)N3CCCCC3)cc12 | 19µM* | nt | ? | nt | nt | 0%
Cc1cnc(C(=O)OCC(=O)c2ccc(C3CCCCC3)cc2)cn1 | ? | 1% | nt | 0% | 6% | nt
Nc1ccc2oc(-c3cccc4ccccc34)nc2c1 | 13µM* | -2% | 10% | 8% | 8% | -6%
CCCSc1nc2c(cnn2-c2ccccc2)c(=O)n1N | 5.4µM* | 4.5µM* | nt | 0.79µM* | ? | nt
COc1ccccc1CNC(=O)c1cc(S(=O)(=O)N2CCCC2)cn1C | 0% | 1% | nt | -1% | 0% | nt
Cc1cc(O)ccc1Nc1nc(-c2cccs2)cs1 | 0.54µM* | ? | ? | ? | 3.3µM* | -7%
O=C(Nc1cnn(C23CC4CC(CC(C4)C2)C3)c1)c1cc(-c2ccccc2)on1 | -1% | -1% | 5% | -5% | -2% | 3%
CC(=O)c1cc2c(C)c(C(=O)c3ccccc3)oc2cc1O | 0.54µM* | 4µM* | -7%[1.84 µM] | 1.6µM* | ? | -1%
O=C(O)CCC(=O)NNC(=O)CCC(=O)Nc1ccccc1 | 1% | 3% | 10% | -2% | -8% | 1%
O=C(NCc1nc2ccccc2[nH]1)C1CCCCC1 | 4% | 3% | 2% | -3% | 3% | 5%
N#Cc1c(NC(=O)CSc2ncn[nH]2)sc2c1CCCC2 | 8.5µM* | -11% | -62% | -7% | 1% | -3%
Cn1cccc1/C=N/NC(=O)c1cccs1 | 15µM* | ? | nt | ? | ? | nt
Cc1ccc(NC2Sc3ccccc3NC2=O)cc1Cl (stereo not given) | 19µM* | 0% | nt | 0% | -1% | nt
CCN(C[C@H]1N[C@@](C)(C(=O)OC)[C@H]2C(=O)N(C)C(=O)[C@@H]12)S(=O)(=O)c1ccc(F)cc1 | nt | nt | nt | nt | 2% | nt
CC(C)(C)c1ccc(OCC(=O)Nc2ccncc2)cc1 | 6µM* | -2% | nt | 1% | -6% | nt
CCOC(=O)C1(C(F)(F)F)N=C(c2cccnc2)OC(N2CCCCC2)=N1 (stereo not given) | 5% | -3% | -4% | -6% | 2% | 4%
O=C(C1=C[C@@H]2[C@H]3C(=O)N(c4ccccc4)C(=O)[C@H]3[C@@H](C(=O)c3ccc(Cl)cc3)N2C=C1)c1ccccc1 | -1% | -2% | -5% | -3% | -1% | -4%
COc1ccc(C2=NOC(CN3C(=O)c4ccccc4S3(=O)=O)C2)cc1 (stereo not given) | 2.1µM* | 1.3µM* | ? | 0.89µM* | ? | -5%
Cc1ccc(Nc2nnc(SCC(=O)NCc3ccco3)s2)cc1 | 13µM* | 21% | 8% | 6% | 1% | -8%
CN(C(=O)CCc1nc2ccccc2c(=O)[nH]1)C1CCS(=O)(=O)C1 (stereo not given) | 1% | -2% | nt | -1% | -4% | nt
C=CCN=C(NC#N)SCc1ccccc1 | 4% | -3% | 14% | -6% | 0% | 3%
O=C1c2ccccc2C(=O)N1CCSC(=S)N1CCOCC1 | 12µM* | ? | ? | ? | ? | 1%
CCC(=O)c1ccc(OCC(=O)Nc2cccc(S(=O)(=O)N(C)c3ccccc3)c2)cc1 | 15µM* | -7% | nt | -4% | 1% | nt
CCOc1ccc(/C=C/c2nc3ccccc3n2S(=O)(=O)c2ccc(Br)cc2)cc1 | 0.85µM* | nt | 2.8µM* | nt | nt | nt
